Structures are written as SMILES.
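Note: KINOMEscan kinase panel screen.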

For this experiment, the system named is CDK7. The conditions noted are these: concentration: 1 μM, replicates: in singlicate; n = 1.
In the case of `O=C(Nc1n[nH]c2nc(-c3ccccc3O)ccc12)C1CC1` [SB-711880], the “%Inh” value is on record as 7%.
With `N#CC1(c2cccc(C(=O)Nc3cccc(Oc4ccc5nc(NC(=O)C6CC6)sc5n4)c3)c2)CC1` the figure was 12%; with `Cl.Cl.NCC(NC(=O)c1cc(-c2cccnc2)c(-c2ccnc3[nH]ccc23)s1)c1ccccc1` (stereo not shown) [GSK1323434], 50%; with `COc1cccc(C2=C(Nc3cccc(O)c3)C(=O)NC2=O)c1` [SB-390771], 98.3%.
For `Fc1cc(Cl)ccc1Nc1ccnc2cc(-c3ccc(CN4CCSCC4)o3)ccc12` [GW560106], the “%Inh” value was 0%.
As to `O=C(O)C(F)(F)F.O=c1[nH]ccc2nc(N[C@@H]3CCNC3)nc(Nc3ccc4c(c3)S(=O)(=O)CC4)c12` [GSK2181306], the “%Inh” value stood at 85%.
With `Cc1ccccc1CC(=O)N1CCc2cc(-c3cn(C)c4ncnc(N)c34)ccc21` [GSK2603346] the figure was 0%; with `O=C(Nc1n[nH]c2nc(-c3ccccc3)ccc12)C1CC1` [SB-708999], 10%.
The same measure for `CN(c1ccc(NC(=O)Nc2cccc(Cl)c2)cc1)c1ccnc(N)n1.Cl` [GW830707]: 24%; for `CN(C)CCOc1ccc(-c2cc(-c3ccc(Cl)c(O)c3)c(-c3ccncc3)[nH]2)cc1.Cl.Cl` [SB-684387]: 21%; for `Cc1ccc(Nc2ccnc(Nc3ccc(C)c(F)c3)n2)cc1O.Cl` [GW582868]: 0%.
The same measure for `CN(c1ccc(NC(=O)N2CCN(CCCN3CCOCC3)CC2)cc1)c1ccnc(Nc2ccc(CS(C)(=O)=O)cc2)n1.Cl` [GW830899]: 0%; for `Nc1ncnc2scc(-c3ccc(NC(=O)Cc4cc(F)ccc4F)cc3)c12.O=C(O)C(F)(F)F` [SB-731254-M]: 0%; for `CC(C)c1nc(-c2cccc(NS(=O)(=O)c3c(F)cccc3F)c2)c(-c2ccnc(Nc3ccc(N4CCOCC4)nc3)n2)s1.Cl` [GSK1723980]: 62%.
Consider `Cl.N#CCc1ccc(Nc2nccc(Nc3ccc(Oc4ccccc4)cc3)n2)cc1` [GW639905], for which the “%Inh” value came out at 0%.
`CNc1nccc(-c2ccc3c(N)n[nH]c3c2)n1` [GSK2206003]: the “%Inh” value was determined as 23%.
With `COC(=O)Nc1nc2ccc(Oc3ccc(NC(=O)Nc4cc(C(F)(F)F)ccc4F)cc3)cc2[nH]1.Cl` [GW654607] the figure was 97.4%; with `O=C(O)C(F)(F)F.O=c1[nH]ccc2nc(N[C@@H]3CCNC3)nc(Nc3cc(Cl)cc(Cl)c3)c12` [GSK2188764], 85%.
Take `Cl.O=C(Nc1ccc(Oc2ccc3[nH]c(NC(=O)c4ccco4)nc3c2)cc1)Nc1cc(C(F)(F)F)ccc1F` [GW683134]: the “%Inh” value is 78%.
For the compound `c1ccc(Oc2ccc(Nc3ccnc4cc(-c5ccc(CN6CCCCC6)o5)ccc34)cc2)nc1` [GW567143], the “%Inh” value turned out to be 45%.
With `NCCC(NC(=O)c1cc(Br)c(-c2ccnc3[nH]ccc23)s1)c1ccccc1.O=C(O)C(F)(F)F.O=C(O)C(F)(F)F` (stereo not shown) [GSK1307810] the figure was 47%; with `COc1ccc(NC(=O)c2ccoc2)cc1-c1ccc(C(=O)NCC2CC2)cc1` [GW810437], 26%.
`CCn1c(-c2nonc2N)nc2c(-c3ccccc3)ncc(OCCCN)c21.O=C(O)C(F)(F)F.O=C(O)C(F)(F)F` [GSK260205]: the “%Inh” value is recorded as 0%.
In the case of `CS(=O)(=O)c1cccc(CNc2nc(Nc3ccc4c(c3)CCC(=O)N4)ncc2C(F)(F)F)c1`, the “%Inh” value turned out to be 80%.
With `O=C(Nc1c(F)cccc1F)c1cc(C(=O)c2ccccc2F)c[nH]1` [GSK1326180] the figure was 0%; with `O=C(Nc1n[nH]c2nc(-c3cccc(O)c3)ccc12)C1CC1` [SB-711805], 23%.
In the case of `Cc1ccc(O)cc1Nc1ccnc2ccc(C(C)(C)C)cc12` [GW856805], the “%Inh” value worked out at 42%.
The same measure for `Cc1cccc(Nc2nc(NCCN)ncc2C(N)=O)c1` [GSK1292139]: 24%; for `Cn1cc(-c2ccc3c(c2)CCN3C(=O)Cc2cc(F)cc(C(F)(F)F)c2)c2c(N)ncnc21` [GSK2635225]: 11%.
Regarding `Cn1cc(-c2cnc(N)c3c(-c4ccc5c(c4)CCN5C(=O)Cc4ccccc4)csc23)cn1` [GSK2593074], the “%Inh” value is reported as 19%.
Regarding `CC(C)c1nc(-c2ccc(F)c(NS(=O)(=O)c3c(F)cccc3F)c2)c(-c2ccnc(Nc3ccc(N4CCOCC4)nc3)n2)s1` [GSK1804250], the “%Inh” value worked out at 10%.
The same measure for `CC(C)NCC(Cc1ccccc1)NC(=O)c1cc(Br)c(-c2ccnc3[nH]ccc23)s1.Cl.Cl` (stereo not shown) [GSK1383281]: 16%; for `COc1cccc(CC(=O)N2CCc3cc(-c4cn(C)c5ncnc(N)c45)ccc32)c1` [GSK2608899]: 4%.
With `N#Cc1cnc2cc(-c3cnc(CNCCN4CCOCC4)s3)ccc2c1Nc1ccc(Oc2ccccc2)cc1` [GW664114] the figure was 15%; with `COc1cccc2c(-c3ccncc3)c(-c3ccc(F)cc3)nn12` [GW468513], 0%.
The same measure for `COc1cccc(NC(=O)NCCNc2ccnc(Nc3ccc(F)cc3)n2)c1` [GSK1379879]: 0%; for `Nc1ncc(-c2ccc3nccc(-c4ccncc4)c3c2)cc1S(=O)(=O)N1CCCCC1` [GSK1693850]: 80%.

Source of the values: publication PMC5540273 (PLoS ONE, 2017).
